From the supplement of paper PMC7335073
Whole data set: some 4,100 sequences, median “relative CpG methylation activity (normalised to average over all NNNCGNNN flanks)” near 0.87, cut for the highest 2% near 2.4. The full list was thinned out, with the highest values kept by preference.

These sequences were tested against DNMT3A catalytic domain (mouse) (UniProt O88508) (assay: relative CpG methylation activity (normalised to average over all NNNCGNNN flanks) (relative (1 = mean)); higher = more methylation of the central CpG). Settings: system: in vitro, murine catalytic domain; CpG state: hemimethylated substrate pool; residues: 608-908.
Description: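 Deep enzymology: a pool of dsDNA substrates with a central CpG flanked by 10 random nucleotides on each side was methylated by the murine DNMT3A or DNMT3B catalytic domain (0.8 mM SAM, 37 °C, 60 min). Methylation was then read out by hairpin ligation, bisulfite conversion and NGS. Values are the average methylation of each NNNCGNNN context (±3 flanks; the outer flanks are random and averaged over), normalised to the overall mean, so 1 = average activity.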

Sequence | relative CpG methylation activity
CGGCGTTT | 0.165
GTCCGCTA | 1.9
CTCCGCTC | 2.19
CCACGCTA | 1.53
ATACGCTC | 2.73
CCCCGCCT | 2.14
CTACGTCC | 2.8
ACACGCCG | 1.92
AGACGGTC | 1.15
GTACGCCC | 2.39
TGCCGCGA | 0.629
TTCCGCAT | 1.78
ATCCGTCT | 2.05
GTGCGTGC | 1.11
CCTCGCCC | 2.6
TTACGCCA | 2.33
TTCCGCGT | 1.64
TTACGTAA | 2.54
ACCCGGTG | 0.688
GCCCGGAT | 0.551
CTACGTGG | 0.594
AAACGCTC | 1.44
ATACGTAA | 2.01
GTGCGCCG | 1.79
TTACGAGC | 2.12
GTACGCAA | 1.89

Sequence | relative CpG methylation activity
GTACGACC | 2.03
TCACGTCA | 2.03
GTACGCCA | 2.14
TTGCGTCT | 1.67
ATCCGCTG | 1.62
TTCCGCTT | 2.48
TTACGCGA | 1.73
TCTCGCTG | 1.57
ATACGCCT | 2.76
GTACGTCG | 1.85
CGCCGAGT | 0.664
AAACGGTC | 0.701
CTGCGTCC | 2.14
GCTCGCCT | 2.09
CTCCGTCT | 1.84
ACTCGGAT | 0.799
TTACGCTG | 1.74
CTCCGATC | 2.41
GATCGCCA | 0.923
TTGCGTAT | 1.47
GCGCGAGA | 0.455
TTCCGCTA | 2.3
TTTCGCTC | 2.02
ATGCGCCG | 2.39
GGACGGGC | 0.536
TGCCGTCT | 1.28

Sequence | relative CpG methylation activity
GTGCGACC | 1.61
TAACGCCT | 1.2
GTCCGTCC | 2.02
CTACGTCG | 2.46
CTACGAGC | 2.44
TTACGTTA | 2.55
CTCCGCCT | 2.45
ATCCGCCG | 2.1
GGACGAGA | 0.605
ACCCGCCG | 1.76
CCACGCCA | 1.91
ATCCGCGA | 1.03
GTCCGCTG | 1.42
ATCCGCTA | 1.78
TCACGCTA | 1.56
CTACGCAC | 2.15
CATCGGGG | 0.133
GGCCGCCG | 1.34
TTCCGCCA | 2.2
TTACGCAA | 2.55
TCTCGAGG | 0.357
GCACGAGG | 0.755
GCCCGGCG | 0.38
AACCGTCG | 1.34
AGCCGATT | 0.672
TGTCGGTC | 0.542

Sequence | relative CpG methylation activity
TTCCGTCC | 2.26
TTGCGATA | 1.13
GGGCGCCA | 1.15
TCGCGTAG | 0.412
CCACGCCT | 2.24
GCCCGTTT | 0.909
ATCCGCCA | 2.4
TCCCGCCC | 1.99
CGGCGTAA | 0.615
AGACGCTC | 1.49
ATACGTCG | 2.26
AGCCGGGA | 0.357
TTACGGCC | 2.24
CTTCGCAA | 1.52
GCCCGGGT | 0.974
GTTCGCTC | 2.37
ATACGCGT | 1.9
GATCGTTT | 0.404
GGTCGTAT | 0.455
CCACGTCT | 1.61
ACCCGGTC | 1.19
TGACGTCG | 1.02
TGACGTCC | 1.32
ATCCGTCC | 2.61
TTACGTCA | 2.5
TGACGTCA | 0.989

Sequence | relative CpG methylation activity
CCCCGATA | 1.02
GCCCGCCC | 2.25
AAACGTAA | 0.891
CGACGCTC | 1.38
TTACGCGG | 0.654
GAACGTCG | 1.25
CTTCGCTT | 1.78
TTCCGCCG | 2.55
GCACGCCT | 2.25
GCGCGGGG | 0.217
AACCGCCC | 1.78
CATCGGGA | 0.259
TATCGCCT | 1.86
GATCGAGC | 0.679
CGCCGGTA | 0.746
TTACGCCG | 2.29
TAACGGCG | 0.782
CTCCGCTT | 2.3
AACCGAGG | 0.346
GACCGCTC | 1.78
TTACGCCC | 2.64
TATCGAGC | 0.705
ATACGCCA | 2.6
ACACGGTC | 1.41
TTACGTAG | 1.34
TGACGTAC | 0.438

Sequence | relative CpG methylation activity
ACTCGATG | 0.513
ACACGCCC | 2.4
CTACGCTC | 2.66
GACCGGCA | 0.909
TAGCGCTG | 0.34
TCACGCTC | 2.5
ACACGCTG | 1.74
TGCCGCGC | 0.766
TGCCGCCG | 1.03
ACCCGCCC | 2.24
CTACGGTC | 1.92
GCACGGGC | 1.47
TACCGACC | 0.79
ACGCGAGT | 0.94
GTCCGCCG | 2.46
TAACGCTT | 1.53
TTGCGCCT | 2.1
CTACGCTA | 2.5
CTCCGCCC | 2.44
GTACGCGC | 2.11
CACCGGAA | 0.755
TGGCGGCC | 1
GCTCGGAA | 0.694
CCTCGCCG | 1.68
ACACGCTC | 2.4
ATACGTCC | 2.56

Sequence | relative CpG methylation activity
GTGCGCCT | 2.43
CCACGACG | 1.18
CCTCGCCT | 2.37
CTGCGCCT | 1.81
CAACGTCC | 1.67
ATCCGTCG | 2.08
CTACGCCT | 2.79
GTTCGCAT | 1.26
TTACGTCG | 2.52
CCCCGCGC | 1.17
GACCGTCG | 1.29
TCACGACA | 1.52
CTACGTAC | 1.9
TTGCGCCA | 1.75
CGCCGCCA | 1.25
ACACGCCT | 2.44
TTACGCGC | 2.44
GCTCGACA | 1.04
GCTCGGCC | 1.3
CTACGTCT | 2.45
CCGCGTGG | 0.205
CTACGTCA | 2.51
TTCCGCCT | 2.6
GTCCGTCG | 2.53
TTGCGGTC | 1.43
GTCCGAAC | 1.91

Sequence | relative CpG methylation activity
CCTCGCCA | 1.67
TCACGTCC | 1.98
CAGCGCTC | 1.08
GGCCGGGC | 0.75
CATCGACC | 0.793
GTACGTAC | 1.62
TGCCGCTT | 1.45
CGGCGGAT | 0.495
ATTCGCTC | 1.94
GGACGGGT | 0.4
CCACGCTC | 2.5
ATACGCGA | 1.33
ACACGAGC | 1.54
ATACGTGA | 1.2
ATGCGCCC | 2.44
GTACGCTC | 2.72
GTGCGCTT | 2.47
GGACGGAC | 0.861
GGTCGTCT | 0.726
ATACGCAT | 1.79
TCTCGTGT | 0.225
GAGCGCTG | 0.969
TTGCGTCC | 2.39
GTACGTCA | 2.5
GTCCGTCA | 2.41
GTACGCAC | 1.87

Sequence | relative CpG methylation activity
GCCCGAAA | 1.39
CGCCGCCC | 1.77
GTCCGCTC | 2.37
CTACGAGA | 1.72
ATACGCTT | 2.67
TTACGCTC | 2.74
TTACGCGT | 1.81
CCTCGGAG | 0.294
ACCCGACG | 1.17
ATACGTCT | 2.22
CTACGAGT | 1.7
CTTCGCTA | 1.66
TTACGTAT | 1.48
ATACGACC | 2.41
TCCCGCAT | 0.92
TTCCGCCC | 2.77
CTACGCTG | 1.75
ATGCGGTG | 0.407
TTACGCCT | 2.38
TTGCGCCC | 2.61
ATTCGCAA | 1.09
TACCGGGC | 0.455
CGACGATT | 0.644
TTACGCTT | 2.62
GTCCGATC | 2.18
GACCGCTT | 1.77

Sequence | relative CpG methylation activity
CCACGCTG | 1.58
CTACGCAG | 1.43
TATCGACT | 0.753
GTCCGTCT | 2.14
GTACGCTA | 1.98
ACACGCTA | 1.76
CTACGCAT | 1.97
ATCCGGAT | 1.34
GGCCGCTT | 1.75
CGACGCCA | 1.29
CTACGCTT | 2.38
TGACGTGA | 0.475
GTGCGCTC | 2.03
CCGCGGAA | 0.965
TCTCGCCT | 1.73
GGTCGCTG | 0.804
GTCCGCGG | 0.584
CTACGTGT | 1.07
CTACGCCG | 2.5
TTACGTCT | 2.14
GAACGCCC | 1.6
CGACGCCT | 1.29
TTACGTCC | 2.56
GTCCGCCA | 1.87
CAACGCCC | 1.52
CCACGTCC | 1.94

Sequence | relative CpG methylation activity
TATCGATG | 0.224
GTACGCTT | 2.66
GCACGACG | 0.957
TTCCGATC | 2.29
CCTCGCAA | 1.31
TTACGTTT | 1.72
AGCCGCAG | 0.256
TTGCGACT | 1.31
TGACGACG | 0.449
GTGCGCCA | 2.05
ATACGCTG | 2.12
AGACGCCC | 1.43
GCACGCCC | 2.31
GAGCGTAG | 0.34
CTACGTGA | 1.2
GGACGCCC | 1.88
AGCCGTGA | 0.258
TGCCGAGC | 1.38
AGGCGCAG | 0.331
CGCCGCCT | 1.48
CTGCGCCG | 1.93
TTCCGCTC | 2.73
CTGCGCAG | 0.583
TTCCGTCT | 2.58
AGACGTAT | 0.427
AACCGCCT | 1.76

Sequence | relative CpG methylation activity
ACGCGCCG | 1.59
ATACGCGC | 1.93
CTGCGCCC | 2.19
ATACGACG | 1.73
CATCGGAG | 0.238
CTTCGGGC | 1.16
TTACGTTG | 1.34
TAGCGGGT | 0.231
ACACGTCC | 2.46
CGACGCGT | 0.316
TTCCGTGG | 0.603
CTCCGCGT | 1.98
GGCCGTGC | 0.353
GTTCGCTG | 1.46
GGCCGCCT | 1.37
TACCGTTT | 0.414
GTACGTCC | 2.41
GTCCGTTG | 1.25
GTGCGCTA | 1.91
CCACGTCA | 1.71
CTACGATT | 1.89
GTTCGGTT | 0.726
GGTCGAAA | 0.512
TCCCGAGT | 0.977
ATACGCCG | 2.33
GAGCGCCT | 1.95

Sequence | relative CpG methylation activity
CCACGCAC | 1.81
CGACGTCG | 1.28
TTCCGTCG | 2.09
CCTCGGAT | 0.744
CACCGCCA | 1.32
TCTCGACG | 0.648
ATCCGCTC | 2.37
CGTCGTAG | 0.312
CGACGTTG | 0.323
CTACGATC | 2.4
CTACGCCC | 2.62
ACACGTCA | 2.19
CCACGCCG | 1.71
GCACGCTC | 1.98
AGACGAGA | 0.731
TCCCGTAT | 0.643
ATACGGTG | 0.775
AGCCGCCA | 1.02
ATCCGCCT | 2.5
GTCCGCCT | 2.6
CGGCGTAC | 0.625
AGGCGCCT | 1.88
ATACGAGT | 1.56
CCGCGGGT | 1.11
GGCCGCAA | 0.657
CGCCGGCC | 0.909

Sequence | relative CpG methylation activity
GTCCGCCC | 2.41
GGCCGCCC | 1.79
ATACGTCA | 2.47
AGACGATG | 0.457
CAACGCTC | 1.36
GGCCGAGG | 0.41
GGACGTTG | 0.114
TCCCGAGA | 1.02
GTACGCCT | 2.41
CTTCGCTC | 2.46
GTACGCTG | 1.88
ACGCGCGG | 0.42
ACTCGTAG | 0.496
GAACGTCC | 1.06
